Test results published in publication PMC4336329 (PLoS ONE, 2015).
The campaign covered roughly 310,000 compounds. About 14,000 (4.5%) showed an effect of 50% or more. The effect is printed as a negative number. This is one part of a sample in which strong results are shown more often than they occur.

target: human ether-à-go-go-related gene (hERG) potassium channel (human, UniProt Q12809); test: primary screen, population patch clamp on CHO cells stably expressing hERG; higher = less effect of the substance
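Note: peak tail current of the secondary pulse compared with the same well before compound.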

Chain of human ether-à-go-go-related gene (hERG) potassium channel (Q12809 whole entry, looked up): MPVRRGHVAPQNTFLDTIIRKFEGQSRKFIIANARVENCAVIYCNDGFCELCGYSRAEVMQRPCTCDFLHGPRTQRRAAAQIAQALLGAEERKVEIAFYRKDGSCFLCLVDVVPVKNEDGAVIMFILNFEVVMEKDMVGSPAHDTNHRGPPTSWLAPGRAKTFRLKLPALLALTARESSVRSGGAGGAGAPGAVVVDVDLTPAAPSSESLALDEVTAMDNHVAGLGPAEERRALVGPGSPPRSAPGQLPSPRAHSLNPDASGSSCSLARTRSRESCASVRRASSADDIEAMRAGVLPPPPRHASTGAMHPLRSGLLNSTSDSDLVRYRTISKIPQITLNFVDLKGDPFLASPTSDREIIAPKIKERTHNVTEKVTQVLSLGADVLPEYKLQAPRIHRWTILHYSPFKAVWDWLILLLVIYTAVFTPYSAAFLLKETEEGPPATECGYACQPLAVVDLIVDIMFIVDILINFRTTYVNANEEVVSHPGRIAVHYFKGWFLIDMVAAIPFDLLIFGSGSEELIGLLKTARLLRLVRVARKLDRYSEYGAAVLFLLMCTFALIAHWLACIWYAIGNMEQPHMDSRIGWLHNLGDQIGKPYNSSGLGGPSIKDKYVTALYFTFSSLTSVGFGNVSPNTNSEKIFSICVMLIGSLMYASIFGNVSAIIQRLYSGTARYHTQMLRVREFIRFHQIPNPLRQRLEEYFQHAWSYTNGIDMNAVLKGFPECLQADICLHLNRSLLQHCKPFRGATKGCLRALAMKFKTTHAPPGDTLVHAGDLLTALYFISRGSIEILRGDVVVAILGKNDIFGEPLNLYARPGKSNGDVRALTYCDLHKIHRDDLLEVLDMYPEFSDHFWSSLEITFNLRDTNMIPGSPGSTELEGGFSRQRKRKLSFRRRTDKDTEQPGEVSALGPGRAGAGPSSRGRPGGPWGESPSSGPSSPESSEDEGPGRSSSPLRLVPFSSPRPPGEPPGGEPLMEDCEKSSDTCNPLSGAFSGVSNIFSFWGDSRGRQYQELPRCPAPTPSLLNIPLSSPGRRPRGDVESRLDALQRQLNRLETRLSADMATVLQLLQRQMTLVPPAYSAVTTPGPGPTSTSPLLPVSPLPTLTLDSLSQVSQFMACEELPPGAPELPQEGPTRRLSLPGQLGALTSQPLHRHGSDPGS

SMILES | hERG current change (%, negative = inhibition) at 10uM [%]
O=S(=O)(Nc1cccc(-c2ccc(N3CCOCC3)nn2)c1)c1cc(Cl)ccc1Cl | -26.8
CCN(CC)CCCN(C(C)=O)c1nc(-c2cc(OC)ccc2OC)cs1.Cl | -65.8
CCC(C)(C)n1nnnc1C(c1ccccc1OC)N1CCSCC1 (centres unmarked) | -24.1
CN1CCN(S(=O)(=O)c2ccc(N(C)Cc3ccc(C(F)(F)F)cc3)c([N+](=O)[O-])c2)CC1 | -5.45
Fc1ccc(CSc2nnc(-c3cnccn3)n2Cc2ccco2)cc1 | -52.2
COc1ccc(S(=O)(=O)Nc2ccc(-n3cnnn3)cc2)cc1[N+](=O)[O-] | 0.00208
O=C(NNCC(O)COc1ccccc1)c1ccccc1 (centres unmarked) | 1.06
O=C(O)c1cc(-c2ccc(/C=C3\NC(=O)N(c4ccc(Cl)cc4)C3=O)o2)ccc1Cl | 7.5
Oc1ccc(Cc2ncc(C(F)(F)F)cc2Cl)cc1 | -15.4
Cc1ccc(SCc2cc(=O)[nH]c(N3CCCCC3)n2)cc1 | -8.62
Cc1ccc2nc(-c3ccc(NC(=O)CCS(=O)(=O)c4ccccc4)cc3)sc2c1 | 2.03
COc1ccc(-c2csc3ncn(Cc4ccccc4)c(=O)c23)cc1 | -0.922
Cc1ccc(S(=O)(=O)N2CCN(S(C)(=O)=O)C2c2ccccc2)cc1 (centres unmarked) | -37.2
O=C(Nc1ccnn1C1CCN(Cc2cccc(OCCO)c2)CC1)C1CCOC1 (centres unmarked) | -2.98
O=C(NC(Cc1c[nH]c2ccccc12)C(=O)O)/C(=C\c1ccccc1)NC(=O)c1ccccc1 (centres unmarked) | 9.54
OCCC1CN(C2CCC2)CCN1Cc1ccc(F)c(F)c1 (centres unmarked) | 5.12
CCc1ccc(CN(C)C(=O)c2cc(=O)c3ccccc3o2)cc1 | -66.4
CCOc1c2ccccc2nn1CCOC | 5.42
Clc1ccc(SCCCCN2CCNCC2)cc1.O=C(O)C(=O)O | -48.7
CCc1cc2c(N3CCN(C(=O)c4ccco4)CC3)ncnc2s1 | -77.7
O=C(CSc1nc2ccccc2c(=O)n1Cc1ccco1)NCCN1C(=O)CSC1=O | -61.4
C=CCNC(=O)c1ccc(C2SCC(=O)N2Cc2ccccc2)cc1 (centres unmarked) | 6.11
CCOC(=O)N1CCC(N2Cc3cccc(C(=O)N4CC(C)CC(C)C4)c3C2=O)CC1 (centres unmarked) | 6.31

SMILES | hERG current change (%, negative = inhibition) at 10uM [%]
CC(=O)c1ccc(N2CCN(CC3CCCCC3)CC2)cc1 | -24
Cl.NCCSC1CC(=O)N(c2ccc(F)cc2)C1=O (centres unmarked) | 17
CCO[C@H]1OC(C(=O)N2CCN(Cc3ccccc3)CC2)=C[C@@H](c2cn(C(C)=O)c3ccccc23)[C@@H]1CCCO | -54
Cc1ccc(CC(=O)N2CCN(c3ccc([N+](=O)[O-])cc3)CC2)cc1 | -62.1
C=CCN1C(=O)S/C(=C/c2ccc(Sc3nc4ccccc4[nH]3)o2)C1=O | 3.61
O=C(Nc1cccc(S(=O)(=O)N2CCCCC2)c1)c1ccc([N+](=O)[O-])o1 | -51.4
CCOc1ccc(/C=N/OCC(=O)NCc2cccs2)cc1 | -11.6
CCSc1nc2c(c(=O)[nH]1)C(C(C)C)C(C#N)=C(N)O2 (centres unmarked) | 5.71
Cl.N#CC(c1ccccc1)C1CCN(Cc2ccccc2)CC1 (centres unmarked) | -50.9
CCOc1ccc(CN(C)C(=O)CNC(=O)c2ccc(Br)o2)cc1OC | -2.55
CCNCc1ccccc1OCc1ccccc1.Cl | -3.77
CCOC(=O)C1CCCCN1Cc1cn[nH]c1-c1ccc(F)cc1F (centres unmarked) | 1.06
CN(C)S(=O)(=O)c1ccc(NC(=O)CN2C(=O)NC(Cc3ccccc3)C2=O)cc1 (centres unmarked) | 10.2
COc1ccc(CC(=O)NC(c2ccccc2)c2ccc(C)cc2)c(OC)c1 (centres unmarked) | 11.3
C=CCC1NS(=O)(=O)OC2CCCC12 (centres unmarked) | 10.6
O=C(CSc1ccc(Cl)cc1)N/N=C/c1ccc([N+](=O)[O-])o1 | -12.5
Cc1cccc(Nc2nc(N)c([N+](=O)[O-])c(N3CCOCC3)n2)c1 | -37.1
COc1ccc(-c2[nH]ncc2[C@@H]2C[C@H]3CN(Cc4ccccc4C)C(=O)[C@]34CCCN24)cc1 | -51.7
Cc1cccc(C(C)Nc2ccc([N+](=O)[O-])cn2)c1 (centres unmarked) | -68.9
Cc1c(C(=O)Nc2ccc(F)cc2)sc2ncn(CC(=O)N3CCCCC3)c(=O)c12 | 1.43
CC(=O)Nc1ccc(NC(=O)CSc2nnc(-c3cccs3)n2N)cc1 | 1.15
Cc1ccc(NC(=O)c2cc([N+](=O)[O-])ccc2N2CCOCC2)cc1S(=O)(=O)N(C)C | -52.8
Cn1cc(C(=O)OCC(=O)Nc2ccccc2)c2ccccc21 | -8.39

SMILES | hERG current change (%, negative = inhibition) at 10uM [%]
O=C(Nc1cccc(F)c1)N1C2CCC1CC(O)(c1cccnc1)C2 (centres unmarked) | 24.1
CCn1cc(C(=O)NCc2ccc(OC)cc2)c(=O)c2ccc(C)nc21 | 22.1
O=C(O)COc1nsnc1N1CCOCC1 | 10.4
CN(C)S(=O)(=O)N1CCN(C(=O)N2CCCCC2)CC1 | 3.64
CCn1c(CS(=O)Cc2ccc(Cl)cc2Cl)nnc1SCc1c(Cl)cccc1Cl (centres unmarked) | -6.78
COc1ccccc1C(=O)NCCC(=O)N(C)CC(=O)Nc1ccc(C)cc1 | 7.91
O=C(CSc1nc(CCC2CCCC2)nc2ccccc12)NCc1ccc2c(c1)OCO2 | 15
CCOc1cc(C(=S)N2CCN(C)CC2)ccc1OCC(=O)N1CCCC1 | 16
CCCc1nnc(NC(=O)CCC(=O)N2CCN(C3c4ccccc4-c4ccccc43)CC2)s1 | -3.76
CN(CC(=O)OCC(N)=O)S(=O)(=O)c1ccc(Cl)cc1 | 33.6
S=c1[nH]nc(-c2ccc(Cl)cc2)n1/N=C/C=C/c1ccco1 | 15.3
COc1ccc(C[C@H](N)C(=O)N[C@H]2[C@@H](O)[C@H](n3cnc4c(N(C)C)ncnc43)O[C@@H]2CO)cc1.Cl | -5.25
CS(=O)(=O)c1ccccc1C(=O)Nc1cc(Cl)ccc1-n1cncn1 | 13.4
O=C(Nc1cccc2ccccc12)NC1CCCCC1O (centres unmarked) | 0.227
Cc1cc2ccccn2c1C(=O)c1ccc(NN)c([N+](=O)[O-])c1 | -6.4
CCN(CC)S(=O)(=O)c1cccc(-c2nnc(SCc3ncc(-c4ccccc4)o3)n2C)c1 | -68.2
O=S(=O)(c1cccc(Br)c1)N1CCN(c2ccnc3cc(Cl)ccc23)CC1 | 8.43
Cc1cc(NC(=O)CCN2CCC(C)CC2)ccc1Br.Cl | -57.6
O=C(O)C1=C[C@H](c2ccc(C(F)(F)F)cc2)C[C@H](OCc2ccc(CO)cc2)O1 | 21.5
O=C(c1ccc(CNS(=O)(=O)c2ccccc2)cc1)N1CCC2(CC1)OCCO2 | -4.16
CC(C)CCC(O)(c1ccccc1)C(CN1CCOCC1)c1ccccc1.Cl (centres unmarked) | -1.36
CC(/C=N/NC(=O)CN1CCN(Cc2ccc(Cl)cc2)CC1)=C\c1ccco1 | -69.2
Cc1ccc(NS(=O)(=O)c2c(C)noc2C)cc1 | -55.1

SMILES | hERG current change (%, negative = inhibition) at 10uM [%]
Cc1nc(Nc2cccc(O)c2)c2c3c(sc2n1)CCC3 | -1.85
COCCNC(=O)CSCc1c(F)cccc1Cl | 3.73
CC[C@H](C)[C@@H](NC(=O)O[C@@H]1C(=O)c2cc(OC)ccc2O[C@H]1c1ccc(OC)c(Br)c1)C(=O)OC | -1.62
COc1ccc(C(c2nnnn2Cc2ccc(F)cc2)N2CCN(c3ccc(OC)cc3)CC2)cc1 (centres unmarked) | -7.57
CCS(=O)(=O)N1CCN(C2Cc3ccccc3C2)CC1.O=C(O)C(=O)O | 3.3
CCOC(=O)C1(CC2CCCCO2)CCN(Cc2cc3ccccc3[nH]2)CC1 (centres unmarked) | -46.1
COc1ccc(CNC(=O)CC23CC4CC(CC(C4)C2)C3)cc1 | 20.4
COc1ccccc1CNC(=O)c1ccccc1OCc1ccc(F)cc1 | -10
O=C(CSc1nnc(-c2cccnc2)n1-c1ccccc1)Nc1ccccn1 | -41
COCCn1c(=S)[nH]c2cc(C(=O)NCCc3ccccc3)ccc2c1=O | -2.2
c1ccc(-c2ccc(-c3ccccn3)s2)nc1 | -8.87
Cc1ccccc1C(=O)NCCc1nnc(SCC(=O)Nc2nc(-c3ccccc3)cs2)n1C | 7.36
CCOC(=O)C1(Cc2ccccc2C)CCCN(C(=O)CN2CCCCC2=O)C1 (centres unmarked) | 14.8
O=S1(=O)C=CC(Nc2ccccc2)C1 (centres unmarked) | -76
CC1(C)CC(=O)c2c(nc3ccccc3c2N)C1 | -28.8
Cc1c(C(=O)OCC(=O)c2ccc3c(c2)OCCO3)oc2ccccc12 | 4.75
CC1CCCCC12NC(=O)N(CC(=O)NCCc1ccc(F)cc1)C2=O (centres unmarked) | -19.7
COCCNc1nc2c(c(=O)n(Cc3ccccc3F)c(=O)n2C)n1C | -15.8
CCOc1ccc(C(=O)NCCCCNC(=O)c2ccc(OCC)cc2)cc1 | 21.8
CC(C)CNC(=O)C(=O)NCCCN1CCOCC1 | -61.6
O=C(c1cccn2c(=O)c3cc4ccccc4cc3nc12)N1CCN(c2ccccc2)CC1 | -7.73
O=C(O)C1=CC[C@@H](c2ccc(Cl)cc2)N(S(=O)(=O)c2ccc(Cl)cc2)[C@H]1c1ccc(F)cc1 | 4.97
Cc1cccc(N=C2NN=C(c3ccccc3F)CS2)c1C | 41.8
